Consider seven molecules from PubChem BioAssay (NCATS).

Test [1] can be described thus: AP1 Signaling Pathway (AID 357; active = well fitted curve in either direction with a large enough effect, not every such curve was filed as active;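 note: ME-180 reporter cells stimulated with EGF at its EC50 level; % is set by controls: 0 for no effect and ±100 for the full control effect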). Put shortly: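 Titration-series screen for positive or negative modulators of EC50 EGF-induced signaling in ME-180 cells carrying an AP-1-driven beta-lactamase reporter. After 5 hours at 37 degrees Celsius, CCF4 460nm/530nm emission ratio gave %Activity; AC50 values derived.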
For test [2], the target named is Cytochrome P450 1A2 (Homo sapiens) (UniProt P05177). The test can be described thus: p450-cyp1a2 (AID 410; calls by dose curve; note: potency is the fitted concentration of half-maximal effect;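 for activity change, negative = inhibition: -100% = full effect of reference inhibitor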). Put shortly:
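Human CYP1A2 (20nM) demethylated Luciferin-ME at its Km (100uM) in 100mM KPO4. After 10 min compound preincubation, NADPH regeneration ran the reaction 60 min at room temperature. Luciferin was read by luminescence, normalized to 57 uM furafylline.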

Test [3] in a line: NFAT Signaling Pathway (AID 444; active = well fitted curve in either direction with a large enough effect, not every such curve was filed as active;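 note: carbachol stimulus at about its EC50 of 1 µM final; % is set by controls: 0 for no effect and ±100 for the full control effect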). As to conditions: Jurkat NFAT-bla M1, carbachol, beta-lactamase ratio, 5 h; at 17.2 µM (top of the series) unless noted. Summed up:
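Jurkat cells with NFAT-driven β-lactamase reporter and co-expressed M1 receptor, stimulated with carbachol (final 1 uM, ~EC50), compound titration, 5 h at 37 °C. CCF4 loaded 1 h at RT; 460/530 nm ratio gave %activity and AC50.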

Test [4] deals with Glucocorticoid receptor (Homo sapiens) (UniProt P04150). The test can be described thus: GR-GFP Redistribution (AID 450;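 active = compounds whose dose series gives a full or clear partial fitted curve of increased nuclear translocation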; note: potency is the fitted concentration of half-maximal effect). As to conditions: U2OS GR-GFP nuclear translocation, laser cytometry, 2 h.
Test [5] has the same target. The test can be described thus: GR-EFC Redistribution (AID 451; calls by dose curve; note: potency is the fitted concentration of half-maximal effect). To be noted: CHO-K1 GR-EFC translocation, beta-gal luminescence, 2 h. Summed up:
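CHO-K1 cells expressing nuclear EA and GR-ED fragments of b-gal; compounds titrated up to 46 uM final, 2 h at 37 C. GR nuclear translocation read as complemented b-gal luminescence after 1 h RT detection.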

For test [6], the target named is Mitogen-activated protein kinase 10 (Mus musculus) (UniProt Q61831). Description: JNK3 AlphaScreen Assay (AID 530; active = well fitted curve in either direction with a large enough effect, not every such curve was filed as active;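 note: kinase came from lysate of stimulated human HepG2 cells; signal reports phosphorylation of biotinylated GST-cJun 1-79 at Ser73 with 10 µM ATP; % is set by controls: 0 for no effect and ±100 for the full control effect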). Put shortly: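 qHTS format: compounds tested as titrations against IL-1beta/TNF-alpha-activated HepG2 lysate JNK3 with biotin-GST-cJun substrate and 10 uM ATP at room temperature. Loss of anti-phospho-cJun AlphaScreen signal indicates inhibition.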

Test [7] concerns the target 3',5'-cyclic-AMP phosphodiesterase 4B (Homo sapiens) (UniProt Q07343). The test can be described thus: qHTS Assay for Inhibitors of PDE-IV (AID 607; active = well fitted activation curve with a large enough effect in the main read-out, with a control signal flat, not every such curve was filed as active; note: % of control where 0% means no effect). Put shortly:
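ACTOne HEK293 cells carry a modified cAMP-gated CNG channel and express endogenous PDE4; plated 1000 cells/well, compounds up to 22.9 uM final. Membrane-potential dye fluorescence (ex 535/em 590) was read; parental cells received 10 uM forskolin + 100 uM RO 20-1724.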

Test [8] can be described thus: qHTS Assay for Lipid Storage Modulators (AID 1519; calls by dose curve). As to conditions: Drosophila S3 cells, BODIPY lipid droplet/cell ratio, laser cytometry, cells loaded with oleic acid; for activity change, negative = inhibition: at 25.7 µM (top of the series). Put shortly:
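Cells seeded at 5,000 per well were treated with compounds over a concentration series and loaded with oleic acid (400 uM, as added). Lipid droplet fluorescence (488 nm excitation, 500-530 nm channel) was read by laser-scanning cytometry and normalized to 20 uM Triacsin C.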

Test [9] addresses Ubiquitin carboxyl-terminal hydrolase 1 (Homo sapiens) (UniProt O94782). Description: Inhibitors of USP1/UAF1: Pilot qHTS (AID 504865).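 Note: rhodamine fluorescence freed from ubiquitin-rhodamine substrate followed over time; top concentration of the series differs between compounds; % is set by controls: 0 for no effect and ±100 for the full control effect; nearly all actives have a fitted effect of over 35% in size.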 Put shortly: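 Enzyme-free wells gave the negative control, while test wells held 1nM USP1/UAF1 preincubated with compound for 15 min at room temperature. Ub-Rho at 150nM final started the reaction, and fluorescence at 480/540 nm was recorded kinetically.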

Test [10] in a line: Stat Signaling Pathway (AID 446; active = well fitted curve in either direction with a large enough effect, not every such curve was filed as active;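 note: ME-180 cervical cancer cells given 40 pM IL-6 alongside compound; SIE-controlled beta-lactamase reporter measured as 460/530 nm FRET emission ratio; % is set by controls: 0 for no effect and ±100 for the full control effect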). Put shortly:
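ME-180 SIE-bla cells; overnight plating; cpd + IL-6 40 pM, 5 h, 37 C; LiveBLAzer 2.5 h RT; 460/530 nm emission ratio. Normalized to 300 pM IL-6 and 125 nM JAK inhibitor controls.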

Test [11] deals with Luciferin 4-monooxygenase (Photinus pyralis) (UniProt P08659). Description: Biochemical firefly luciferase enzyme assay for NPC (AID 624030).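 Note: purified P. pyralis luciferase at 10 nM with luciferin and ATP substrate; 0% = DMSO and -100% = full luciferase inhibition by PTC124 control; nearly all actives have a fitted effect of over 70% in size.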 Put shortly:
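Purified P. pyralis luciferase at 10 nM in 50 mM Tris Acetate (final), luminescence read within 5 minutes of enzyme addition to compounds. Activity normalised to PTC124 versus DMSO; concentration-response curves classed by r2, magnitude and activity.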

A short description of test [12]: S16 Schwann cell viability assay (CellTiter-Glo assay) (AID 624031).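 Note: cellular ATP luminescence as a viability measure; plate controls were DMSO-treated cells for no effect and cell-free wells for full effect; nearly all actives have a fitted effect of over 70% in size.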 Put shortly: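 Native S16 rat Schwann cells, 500-750 cells/well in DMEM with 10% FBS, dosed with compound after overnight culture and incubated 24h at 37 degree Celsius/5% CO2. Viability by CellTiter-Glo luminescence; % activity normalized to no-cell wells and DMSO-treated cells.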
Test [13] in a line: qHTS profiling for inhibitors of Plasmodium falciparum proliferation (AID 504749).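 For activity, negative = inhibition: 0% = DMSO vehicle and full inhibition = artemisinin control.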 For all read-outs here: nearly all actives have a fitted effect of over 60% in size. Note: potency is the fitted concentration of half-maximal effect. To be noted: P. falciparum in erythrocytes, SYBR Green DNA, 72 h; for activity, negative = inhibition: at 12.8 µM (top of the series). Put shortly: (§1)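 Readout was DNA-dye fluorescence from lysed cultures, ex 485/em 535 nm. Parasitized red cells had grown 72 h with compound; data scaled between 0.29 uM artemisinin and DMSO wells and corrected using vehicle-only plates.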

The subject of another test is CP262. The test is described as above. As to conditions: P. falciparum in erythrocytes, SYBR Green DNA, 72 h; series mostly up to 12.8 µM. Summed up: as §1
The test system of the next test is CP268. Described as above. As to conditions: P. falciparum in erythrocytes, SYBR Green DNA, 72 h; series mostly up to 12.8 µM. Put shortly: as §1
Another test deals with SC27B. The test is described as above. To be noted: P. falciparum in erythrocytes, SYBR Green DNA, 72 h; series mostly up to 12.8 µM. Summed up: as §1
The next test has as its system C2A. The description is as above. To be noted: P. falciparum in erythrocytes, SYBR Green DNA, 72 h; series mostly up to 12.8 µM. Summed up:
as §1

Another test deals with CP191. The test is described as above. To be noted: P. falciparum in erythrocytes, SYBR Green DNA, 72 h; series mostly up to 12.8 µM. Summed up:
as §1

For the next test, the system named is CP256. The description is as above. To be noted: P. falciparum in erythrocytes, SYBR Green DNA, 72 h; series mostly up to 12.8 µM. Summed up: as §1
The test system of the next test is JCK. The description is as above. As to conditions: P. falciparum in erythrocytes, SYBR Green DNA, 72 h; series mostly up to 12.8 µM. Summed up: as §1
[14] abbreviates: measured here: cell count channel max response.
The mark [15] stands for this setting: measured here: lipid channel max response.

Results filed as inconclusive are left out. Activity calls are given as the source filed them. Unless noted, calls come from the whole dose curve; as a rule, active = well fitted curve in the direction sought with a large enough effect; inconclusive = small, poorly fitted or top-dose-only effect, or another doubt; inactive = no such curve, though single readings can be large; an effect the other way counts as inactive or inconclusive.

Chain of Luciferin 4-monooxygenase (Photinus pyralis) (P08659 whole entry, looked up): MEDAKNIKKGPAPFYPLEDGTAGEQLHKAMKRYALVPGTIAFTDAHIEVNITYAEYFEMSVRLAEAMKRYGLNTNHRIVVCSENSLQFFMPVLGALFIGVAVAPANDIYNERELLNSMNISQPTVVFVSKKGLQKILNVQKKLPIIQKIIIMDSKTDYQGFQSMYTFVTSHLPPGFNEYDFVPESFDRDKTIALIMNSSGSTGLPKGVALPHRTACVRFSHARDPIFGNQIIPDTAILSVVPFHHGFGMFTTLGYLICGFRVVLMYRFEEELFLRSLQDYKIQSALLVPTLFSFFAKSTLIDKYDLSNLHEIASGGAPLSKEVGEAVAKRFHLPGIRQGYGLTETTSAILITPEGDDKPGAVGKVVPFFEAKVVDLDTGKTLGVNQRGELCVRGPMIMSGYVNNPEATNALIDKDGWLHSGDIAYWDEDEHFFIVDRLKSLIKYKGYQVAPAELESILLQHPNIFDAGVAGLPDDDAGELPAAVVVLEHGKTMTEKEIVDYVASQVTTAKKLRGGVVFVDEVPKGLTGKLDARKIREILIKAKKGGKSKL
Chain of 3',5'-cyclic-AMP phosphodiesterase 4B (Homo sapiens) (Q07343 whole entry, looked up): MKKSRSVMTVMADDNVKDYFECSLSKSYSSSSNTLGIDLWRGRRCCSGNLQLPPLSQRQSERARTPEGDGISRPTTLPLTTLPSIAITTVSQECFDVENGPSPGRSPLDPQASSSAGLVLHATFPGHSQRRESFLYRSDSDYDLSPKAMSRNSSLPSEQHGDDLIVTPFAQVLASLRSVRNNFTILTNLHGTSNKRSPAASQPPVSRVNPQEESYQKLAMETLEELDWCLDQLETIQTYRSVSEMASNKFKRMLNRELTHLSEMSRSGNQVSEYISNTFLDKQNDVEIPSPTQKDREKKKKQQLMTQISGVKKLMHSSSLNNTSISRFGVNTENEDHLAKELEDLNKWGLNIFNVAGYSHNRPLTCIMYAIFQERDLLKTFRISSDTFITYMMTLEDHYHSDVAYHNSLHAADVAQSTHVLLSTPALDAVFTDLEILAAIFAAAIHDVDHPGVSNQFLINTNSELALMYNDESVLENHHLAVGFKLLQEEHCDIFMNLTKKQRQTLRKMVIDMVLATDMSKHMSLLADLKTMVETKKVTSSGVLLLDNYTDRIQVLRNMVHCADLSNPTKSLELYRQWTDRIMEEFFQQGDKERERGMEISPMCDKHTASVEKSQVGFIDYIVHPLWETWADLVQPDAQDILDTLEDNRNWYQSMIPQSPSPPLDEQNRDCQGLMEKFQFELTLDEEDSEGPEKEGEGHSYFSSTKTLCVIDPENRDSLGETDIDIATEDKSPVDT
Chain of Ubiquitin carboxyl-terminal hydrolase 1 (Homo sapiens) (O94782 whole entry, looked up): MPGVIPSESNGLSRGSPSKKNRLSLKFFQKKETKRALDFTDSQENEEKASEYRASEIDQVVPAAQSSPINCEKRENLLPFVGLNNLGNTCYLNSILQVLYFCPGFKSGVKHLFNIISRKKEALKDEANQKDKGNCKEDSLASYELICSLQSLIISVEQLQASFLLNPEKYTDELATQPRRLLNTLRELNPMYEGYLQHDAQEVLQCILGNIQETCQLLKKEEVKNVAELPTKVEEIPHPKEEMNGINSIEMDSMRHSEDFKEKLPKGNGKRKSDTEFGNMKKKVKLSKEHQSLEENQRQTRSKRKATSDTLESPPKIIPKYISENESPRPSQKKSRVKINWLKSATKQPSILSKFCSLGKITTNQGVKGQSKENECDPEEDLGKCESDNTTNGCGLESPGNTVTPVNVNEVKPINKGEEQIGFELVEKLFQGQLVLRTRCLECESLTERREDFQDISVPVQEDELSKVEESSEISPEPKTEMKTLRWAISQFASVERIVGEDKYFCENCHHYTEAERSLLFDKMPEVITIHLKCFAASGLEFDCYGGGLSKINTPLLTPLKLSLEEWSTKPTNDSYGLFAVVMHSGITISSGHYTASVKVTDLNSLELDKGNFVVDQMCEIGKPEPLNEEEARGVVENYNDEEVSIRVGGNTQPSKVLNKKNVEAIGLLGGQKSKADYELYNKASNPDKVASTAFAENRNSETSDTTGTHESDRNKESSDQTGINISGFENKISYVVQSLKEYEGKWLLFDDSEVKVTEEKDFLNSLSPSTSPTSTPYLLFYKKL
Chain of Cytochrome P450 1A2 (Homo sapiens) (P05177 whole entry, looked up): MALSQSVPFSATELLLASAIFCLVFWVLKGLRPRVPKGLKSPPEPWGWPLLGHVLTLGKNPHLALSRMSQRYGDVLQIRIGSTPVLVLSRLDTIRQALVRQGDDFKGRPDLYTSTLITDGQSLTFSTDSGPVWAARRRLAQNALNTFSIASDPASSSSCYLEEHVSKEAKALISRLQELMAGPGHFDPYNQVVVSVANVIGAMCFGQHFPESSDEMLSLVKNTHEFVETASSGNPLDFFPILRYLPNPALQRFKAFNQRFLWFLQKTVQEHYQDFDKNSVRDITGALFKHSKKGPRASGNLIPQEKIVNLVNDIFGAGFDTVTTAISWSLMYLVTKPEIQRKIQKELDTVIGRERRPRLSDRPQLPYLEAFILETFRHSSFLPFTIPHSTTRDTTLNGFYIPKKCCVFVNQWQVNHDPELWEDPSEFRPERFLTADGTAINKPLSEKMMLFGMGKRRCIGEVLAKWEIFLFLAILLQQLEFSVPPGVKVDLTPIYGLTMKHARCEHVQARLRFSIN
Chain of Glucocorticoid receptor (Homo sapiens) (P04150 whole entry, looked up): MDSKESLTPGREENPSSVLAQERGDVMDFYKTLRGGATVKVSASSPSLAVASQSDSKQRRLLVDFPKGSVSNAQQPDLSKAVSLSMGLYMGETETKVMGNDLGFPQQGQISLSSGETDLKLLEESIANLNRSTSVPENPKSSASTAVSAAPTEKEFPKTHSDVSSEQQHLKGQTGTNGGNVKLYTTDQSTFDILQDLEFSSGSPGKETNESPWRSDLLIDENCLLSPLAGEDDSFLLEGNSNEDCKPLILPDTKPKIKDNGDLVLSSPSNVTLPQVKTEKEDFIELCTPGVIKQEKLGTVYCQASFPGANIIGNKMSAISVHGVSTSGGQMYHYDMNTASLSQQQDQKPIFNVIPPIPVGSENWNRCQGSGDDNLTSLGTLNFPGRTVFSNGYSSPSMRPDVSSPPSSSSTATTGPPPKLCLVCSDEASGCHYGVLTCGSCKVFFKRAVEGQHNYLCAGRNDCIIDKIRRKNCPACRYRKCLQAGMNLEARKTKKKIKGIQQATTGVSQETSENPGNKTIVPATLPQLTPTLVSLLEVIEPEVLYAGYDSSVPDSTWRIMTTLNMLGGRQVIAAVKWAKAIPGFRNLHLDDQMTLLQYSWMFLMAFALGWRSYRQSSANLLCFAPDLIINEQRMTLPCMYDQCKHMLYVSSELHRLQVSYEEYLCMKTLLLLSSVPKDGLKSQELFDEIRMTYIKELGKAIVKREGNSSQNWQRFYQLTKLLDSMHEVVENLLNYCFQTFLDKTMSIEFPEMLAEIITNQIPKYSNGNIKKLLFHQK

As for `C[C@]12CC[C@@H]3C(=CCc4cc(O)ccc43)[C@@H]1CCC2=O`, the molecule was classed as inactive in test [1] and in [7]. The Potency in test [2] was 10 µM (active); in test [4] it was > 20.6 µM (inactive); in [5], > 20.6 µM (inactive). Besides, the figures for the activity change, negative = inhibition in test [3] and in test [8] were 1.57% (inactive) and -4.32% (inactive), respectively. The Potency result in [6] and in test [9] was “inactive” each time. Besides, the max response in test [8] (setting [14]) was -14.4%; in [8] (setting [15]), -15.4%.

On to `CCN1CCN(C(=O)N[C@H](C(=O)N[C@@H]2C(=O)N3[C@@H]2SC(C)(C)[C@@H]3C(=O)O)c2ccccc2)C(=O)C1=O`, for which the call in test [1], in test [10] and in test [7] was inactive. Also, the Potency entry in test [2], in test [6] and in test [9] was “inactive” in each case. Also, the activity change, negative = inhibition in [3] was -2.87% (inactive); in test [8] it was 0.264% (inactive). Moreover, the max response in [8] (setting [14]) is -7.94%; in test [8] (setting [15]), -7.68%.

Take `CN=C(NC#N)NCCSC[C@H]1N=CN=C1C`: the molecule was called inactive in [1] and in [7]. In addition, the Potency result in test [2], in test [6] and in [9] was “inactive” throughout. The activity change, negative = inhibition in test [3] was -3.43% (inactive); in [8], -0.0882% (inactive). Besides, the max response in [8] (setting [14]) is -1.59%; in test [8] (setting [15]) it was -1.32%.

On to `CC(=O)OCC(=O)[C@@]1(O)CC[C@@H]2[C@H]3CCC4=CC(=O)CC[C@]4(C)[C@]3(F)[C@@H](O)C[C@@]21C`, for which the result in test [1] and in [10] was inactive. Also, the Potency entry in test [2], in test [6] and in test [9] was “inactive” each time. For the same molecule, the values for the activity change, negative = inhibition in [3] and in test [8] were -9.54% (inactive) and 0.165% (inactive), respectively. Moreover, the values for the max response in [8] (setting [14]) and in test [8] (setting [15]) were 9.04% and 9.02%, respectively.

As to `Clc1ccc([C@H](Cn2ccnc2)OCc2csc3c(Cl)cccc23)c(Cl)c1`, the outcome in test [1], in [10] and in [12] was inactive. For the same molecule, the Potency in test [2] is 6.31 µM (active); in test [4], > 20.6 µM (inactive); in [5] it was > 20.6 µM (inactive); in [13] (parasite line B), 3.55 µM (active); with SC27B it was 4.47 µM (active). For the same molecule, the Potency entry (in [6]; in [9]; in [11]; with CP262; in the test with CP268) was “inactive” each time. Also, the activity change, negative = inhibition in test [8] was 0.1% (inactive). The max response in test [8] (setting [14]) was -11.9%; in test [8] (setting [15]), -11.7%.

For the molecule `NC(=O)c1cc[n+](CC2=C(C(=O)[O-])N3C(=O)[C@@H](NC(=O)Cc4cccs4)[C@@H]3SC2)cc1`, the molecule was called inactive in test [1], in test [10], in test [7] and in [12]. In addition, the Potency entry (in [2]; in [6]; in [9]; in test [11]; in the test on C2A; with CP191) was “inactive” in each case. The Potency result with CP256, in the test on CP262, in the test on CP268, in the test on JCK and with SC27B was “inactive” in each case. Further, the results for the activity change, negative = inhibition in test [3] and in test [8] were -11% (inactive) and -1.16% (inactive), respectively. Moreover, the max response is -15% in [8] (setting [14]) and -16.9% in test [8] (setting [15]). Also, the activity, negative = inhibition in test [13] (parasite line A) is -3.3% (inactive); in test [13] (parasite line B), 1.86% (inactive).

In the case of `C[C@@]12CC[C@H]3[C@@H](CCC4=CC(=O)CC[C@]43C)[C@H]1CC[C@H]2C(=O)CO`, the molecule was classed as inactive in test [1], in test [7] and in test [12]. Also, the Potency result (in test [2]; in test [6]; in [11]; in the test with C2A; with CP191; in the test on CP256) was “inactive” throughout. The Potency result with CP262, with CP268, with JCK and in the test with SC27B was “inactive” throughout. For the same molecule, the results for the activity change, negative = inhibition in [3] and in [8] were -6.24% (inactive) and -5.79% (inactive), respectively. For the same molecule, the Potency is 0.0622 µM (active) in [4], > 20.6 µM (inactive) in [5] and 4.47 µM (active) in [13] (parasite line A). For the same molecule, the max response in test [8] (setting [14]) was -3.01%; in test [8] (setting [15]), -9.53%. For the same molecule, the activity, negative = inhibition in test [13] (parasite line B) is 3.27% (inactive).
